The record followed here is PubChem BioAssay (Tox21).

Where “and” joins values, the source holds several entries; their conditions need not be identical. Equal values may be shown once. Results filed as inconclusive are left out. Where a structure was tested more than once in an assay, its records may differ in their call. Calls of active or inactive are those of the source. The call rests on the fitted dose curve; in most records, active means well fitted curve in the direction sought with a large enough effect in the repeat runs; inconclusive means weak or mixed curves; inactive means no such curve, though single readings can be large; an effect the other way counts as inactive or inconclusive.

For experiment [1], the target named is Cytochrome P450 2D6 (Homo sapiens) (UniProt P10635). As to the kind of experiment: Cytochrome P450 Family 2 Subfamily D Member 6 (CYP2D6) small molecule antagonists: luciferase reporter qHTS assay (AID 1671196). Further: nearly all actives have a fitted effect of over 50% in size. Further: potency means the concentration at half of the fitted maximal effect. On activity change, negative = inhibition: series mostly up to about 120 µM. Put shortly:
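P450-Glo format: CYP2D6 converts a proluciferin substrate to luciferin in an NADPH-driven reaction lasting 1 h at room temperature. Light output, proportional to CYP2D6 activity, reflects interference by test chemicals.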
Background: A reporter such as luciferase makes a cellular process visible.

The target of experiment [2] is Cytochrome P450 2C19 (Homo sapiens) (UniProt P33261). As to the kind of experiment: Cytochrome P450 Family 2 Subfamily C Member 19 (CYP2C19) small molecule antagonists: luciferase reporter qHTS assay (AID 1671197). Further: nearly all actives have a fitted effect of over 65% in size. Further: potency means the concentration at half of the fitted maximal effect. On activity change, negative = inhibition: series mostly up to about 120 µM. In a few lines: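 Luminescent readout of CYP2C19 activity: luciferin product detected 20 min after adding detection reagent. Before that, compound and enzyme-substrate mix preincubated 10 min at room temperature; NADPH-regenerating system started a 1 h, 37C reaction. Ketoconazole as positive control.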
Sequence of Cytochrome P450 2C19 (Homo sapiens) (P33261 whole entry, looked up): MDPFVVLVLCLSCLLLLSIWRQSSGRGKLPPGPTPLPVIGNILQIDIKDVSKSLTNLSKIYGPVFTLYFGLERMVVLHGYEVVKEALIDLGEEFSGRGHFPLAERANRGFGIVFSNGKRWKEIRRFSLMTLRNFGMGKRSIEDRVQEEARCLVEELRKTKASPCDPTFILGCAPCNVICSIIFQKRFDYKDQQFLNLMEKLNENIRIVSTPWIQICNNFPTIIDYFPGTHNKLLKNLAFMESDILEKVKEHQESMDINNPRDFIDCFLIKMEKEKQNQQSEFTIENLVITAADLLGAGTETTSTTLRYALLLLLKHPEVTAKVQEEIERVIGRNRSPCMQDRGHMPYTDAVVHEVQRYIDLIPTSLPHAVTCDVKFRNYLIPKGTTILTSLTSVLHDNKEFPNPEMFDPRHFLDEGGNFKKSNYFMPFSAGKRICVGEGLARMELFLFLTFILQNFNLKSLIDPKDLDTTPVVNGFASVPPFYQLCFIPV

Experiment [3] has as its target Cytochrome P450 2C9 (Homo sapiens) (UniProt P11712). As to the kind of experiment: Cytochrome P450 Family 2 Subfamily C Member 9 (CYP2C9) small molecule antagonists: luciferase reporter qHTS assay (AID 1671198). Further: series mostly up to about 120 µM; nearly all actives have a fitted effect of over 50% in size. Put shortly: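 Enzyme-substrate mix preincubated with compound 10 min at room temperature; reaction started with NADPH regeneration solution, 1 h 37C. Luminescent luciferin product read after 20 min detection reagent.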

In experiment [4] the target is Voltage-gated inwardly rectifying potassium channel KCNH2 (Homo sapiens) (UniProt Q12809). As to the kind of experiment: Human Ether-a-go-go-Related Gene (hERG) channel small molecule antagonists: fluorescence cell-based qHTS assay (AID 1671200). Further: series mostly up to about 77 µM; nearly all actives have a fitted effect of over 50% in size. In a few lines: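 Thallium flux as potassium surrogate: FluxOR II dye loaded 1 h at room temperature into hERG-expressing U2OS cells, then stimulus buffer added after 10 min. Kinetic 480 nm excitation/540 nm emission read, 2 min.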
Sequence of Voltage-gated inwardly rectifying potassium channel KCNH2 (Homo sapiens) (Q12809 whole entry, looked up): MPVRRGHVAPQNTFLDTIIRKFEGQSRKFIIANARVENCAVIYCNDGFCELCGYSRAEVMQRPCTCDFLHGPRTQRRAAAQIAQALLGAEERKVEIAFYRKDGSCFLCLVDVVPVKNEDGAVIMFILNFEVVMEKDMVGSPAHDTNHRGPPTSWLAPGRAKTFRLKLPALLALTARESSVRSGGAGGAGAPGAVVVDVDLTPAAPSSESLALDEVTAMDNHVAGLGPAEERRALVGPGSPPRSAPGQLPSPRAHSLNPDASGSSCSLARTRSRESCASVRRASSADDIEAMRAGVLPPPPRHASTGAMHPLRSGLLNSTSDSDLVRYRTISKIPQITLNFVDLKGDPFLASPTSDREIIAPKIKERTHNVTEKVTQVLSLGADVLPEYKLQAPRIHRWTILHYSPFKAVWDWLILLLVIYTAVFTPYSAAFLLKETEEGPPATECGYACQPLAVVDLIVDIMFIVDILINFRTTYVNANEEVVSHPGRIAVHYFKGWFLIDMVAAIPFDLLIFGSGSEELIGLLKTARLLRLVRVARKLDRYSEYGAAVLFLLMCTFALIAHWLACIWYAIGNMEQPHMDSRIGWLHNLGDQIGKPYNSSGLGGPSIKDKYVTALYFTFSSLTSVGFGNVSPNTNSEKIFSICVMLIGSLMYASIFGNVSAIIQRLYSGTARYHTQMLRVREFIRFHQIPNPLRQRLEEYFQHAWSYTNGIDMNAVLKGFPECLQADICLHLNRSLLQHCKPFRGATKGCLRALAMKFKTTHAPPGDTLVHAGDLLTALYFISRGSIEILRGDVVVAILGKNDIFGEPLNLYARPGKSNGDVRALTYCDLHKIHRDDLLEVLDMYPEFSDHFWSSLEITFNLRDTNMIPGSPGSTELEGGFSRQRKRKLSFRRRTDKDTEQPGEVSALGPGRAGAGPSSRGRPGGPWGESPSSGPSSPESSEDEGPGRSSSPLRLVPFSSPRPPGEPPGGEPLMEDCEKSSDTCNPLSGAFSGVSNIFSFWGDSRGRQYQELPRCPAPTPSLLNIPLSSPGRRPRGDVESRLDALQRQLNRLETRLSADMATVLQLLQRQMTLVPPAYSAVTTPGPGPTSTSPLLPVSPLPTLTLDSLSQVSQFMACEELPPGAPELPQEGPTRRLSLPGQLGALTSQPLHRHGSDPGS
For orientation: The hERG channel carries a current that helps repolarise heart muscle cells.

In experiment [5] the target is Cytochrome P450 3A4 (Homo sapiens) (UniProt P08684). As to the kind of experiment: Cytochrome P450 Family 3 Subfamily A Member 4 (CYP3A4) small molecule antagonists: luciferase reporter qHTS assay (AID 1671201). Further: series mostly up to about 120 µM; nearly all actives have a fitted effect of over 50% in size. In a few lines: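 Recombinant human CYP3A4 converts a proluciferin substrate to luciferin over 1 h at room temperature after NADPH regeneration solution is added (compound preincubated 10 min); detection reagent stops reaction, luminescence read 20 min later as relative units.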
Sequence of Cytochrome P450 3A4 (Homo sapiens) (P08684 whole entry, looked up): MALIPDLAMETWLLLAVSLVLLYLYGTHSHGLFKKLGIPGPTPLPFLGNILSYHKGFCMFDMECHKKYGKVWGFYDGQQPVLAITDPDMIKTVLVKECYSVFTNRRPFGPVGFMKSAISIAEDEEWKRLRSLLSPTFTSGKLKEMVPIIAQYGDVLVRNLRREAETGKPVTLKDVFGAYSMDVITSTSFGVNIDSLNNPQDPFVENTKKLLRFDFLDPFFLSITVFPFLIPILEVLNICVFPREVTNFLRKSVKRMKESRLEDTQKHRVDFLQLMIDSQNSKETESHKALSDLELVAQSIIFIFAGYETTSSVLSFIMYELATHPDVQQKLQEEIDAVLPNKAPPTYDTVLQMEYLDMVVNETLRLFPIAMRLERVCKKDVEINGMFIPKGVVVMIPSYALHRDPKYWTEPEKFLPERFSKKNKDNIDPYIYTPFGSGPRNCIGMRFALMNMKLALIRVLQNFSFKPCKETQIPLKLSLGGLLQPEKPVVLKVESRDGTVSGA

Experiment [6] has as its target Cytochrome P450 1A2 (Homo sapiens) (UniProt P05177). As to the kind of experiment: Cytochrome P450 Family 1 Subfamily A Member 2 (CYP1A2) small molecule antagonists: luciferase reporter qHTS assay (AID 1671199). Further: nearly all actives have a fitted effect of over 50% in size. Further: potency means the concentration at half of the fitted maximal effect. On activity change, negative = inhibition: series mostly up to about 120 µM. In a few lines: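 Inhibition of CYP1A2 conversion of proluciferin to luciferin, detected by luminescence. Reaction run 1 h at room temperature with NADPH regeneration after brief compound preincubation.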
On the % scale 0 is the no-effect control and ±100 the full control effect.

Sequence of Cytochrome P450 1A2 (Homo sapiens) (P05177 whole entry, looked up): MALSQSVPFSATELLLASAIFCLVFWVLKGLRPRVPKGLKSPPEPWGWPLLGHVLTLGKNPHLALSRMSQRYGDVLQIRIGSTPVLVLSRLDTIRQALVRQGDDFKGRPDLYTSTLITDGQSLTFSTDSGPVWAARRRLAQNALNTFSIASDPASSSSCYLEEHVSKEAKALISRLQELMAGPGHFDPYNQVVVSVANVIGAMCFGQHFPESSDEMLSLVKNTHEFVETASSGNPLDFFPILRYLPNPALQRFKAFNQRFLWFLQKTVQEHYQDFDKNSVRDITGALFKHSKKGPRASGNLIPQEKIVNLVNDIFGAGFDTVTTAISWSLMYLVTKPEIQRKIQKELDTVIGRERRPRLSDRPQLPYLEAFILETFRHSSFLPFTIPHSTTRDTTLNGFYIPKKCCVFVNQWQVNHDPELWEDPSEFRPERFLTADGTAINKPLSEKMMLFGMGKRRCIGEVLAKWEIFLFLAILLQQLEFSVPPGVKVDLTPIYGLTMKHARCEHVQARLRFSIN
Sequence of Cytochrome P450 2D6 (Homo sapiens) (P10635 whole entry, looked up): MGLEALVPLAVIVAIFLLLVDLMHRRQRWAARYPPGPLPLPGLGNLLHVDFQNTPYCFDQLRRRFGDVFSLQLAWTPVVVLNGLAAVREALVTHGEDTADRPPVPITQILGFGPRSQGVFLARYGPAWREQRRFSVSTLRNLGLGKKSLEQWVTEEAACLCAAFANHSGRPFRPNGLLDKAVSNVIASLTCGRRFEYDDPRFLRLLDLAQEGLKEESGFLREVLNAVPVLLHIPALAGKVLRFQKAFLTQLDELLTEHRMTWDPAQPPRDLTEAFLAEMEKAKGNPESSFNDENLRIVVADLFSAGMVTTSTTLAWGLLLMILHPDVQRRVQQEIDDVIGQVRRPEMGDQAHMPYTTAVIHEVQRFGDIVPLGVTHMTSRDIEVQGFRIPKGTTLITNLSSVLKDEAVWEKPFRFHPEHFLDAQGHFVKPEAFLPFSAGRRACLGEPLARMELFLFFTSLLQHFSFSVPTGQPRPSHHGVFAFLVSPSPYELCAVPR
Sequence of Cytochrome P450 2C9 (Homo sapiens) (P11712 whole entry, looked up): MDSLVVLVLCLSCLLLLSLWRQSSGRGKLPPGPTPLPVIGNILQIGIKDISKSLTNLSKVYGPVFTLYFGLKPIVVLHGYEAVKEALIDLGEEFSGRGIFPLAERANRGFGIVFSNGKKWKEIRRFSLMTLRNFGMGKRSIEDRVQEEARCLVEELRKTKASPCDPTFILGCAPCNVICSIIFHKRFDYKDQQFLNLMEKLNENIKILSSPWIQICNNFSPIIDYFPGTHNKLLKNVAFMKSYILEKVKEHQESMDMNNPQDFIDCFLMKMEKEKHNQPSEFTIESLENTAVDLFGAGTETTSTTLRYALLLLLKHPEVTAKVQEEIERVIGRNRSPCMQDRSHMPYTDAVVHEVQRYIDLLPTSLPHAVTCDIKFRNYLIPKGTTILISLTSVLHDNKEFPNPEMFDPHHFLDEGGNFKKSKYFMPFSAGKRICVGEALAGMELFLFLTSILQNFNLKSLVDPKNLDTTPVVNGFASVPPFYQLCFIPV

As for `CN1C(=O)N(C)C(O)C1O` (centres undefined), the Potency entry in experiment [1], in experiment [2], in experiment [3], in experiment [4] and in experiment [5] was “inactive” throughout.
`CCC(C)S` (centres undefined): the activity change, negative = inhibition in experiment [1] was -10.7% [at 4.07 µM] (inactive); in experiment [2], 8.24% [at 4.07 µM] (inactive); in experiment [3], -9.04% [at 4.07 µM] (inactive); in experiment [4], 1.71% [at 2.72 µM] (inactive); in experiment [5], 2.72% [at 4.07 µM] (inactive).
Consider `COC(=O)CCSCCC(=O)OC`, for which the Potency entry in experiment [1], in experiment [2], in experiment [3], in experiment [4] and in experiment [5] was “inactive” throughout.
As to `CCO[Si](CCC1CCC2OC2C1)(OCC)OCC` (centres undefined), the Potency entry in experiment [1], in experiment [2], in experiment [3], in experiment [4] and in experiment [5] was “inactive” in each case.
Take `Cc1ccc(Cl)cc1Cl`: the Potency entry in experiment [1], in experiment [2], in experiment [3], in experiment [4] and in experiment [5] was “inactive” each time.
As for `O=C(O)CCCl`, the Potency result in experiment [1], in experiment [2], in experiment [3], in experiment [4] and in experiment [5] was “inactive” each time.
With `CC(C)c1cc2c(cc1S(=O)(=O)O)[C@@]1(C)CCC[C@@](C)(C(=O)O)[C@@H]1CC2`, the Potency result in experiment [1], in experiment [2], in experiment [3], in experiment [4] and in experiment [5] was “inactive” throughout.
As for `CCC=O`, the Potency entry in experiment [1], in experiment [2], in experiment [3], in experiment [4] and in experiment [5] was “inactive” throughout.
Regarding `CCCCCCCCCCCCCC=O`, in experiment [1], the Potency is 2.78 µM (active). Besides, the activity change, negative = inhibition in experiment [2] is -12.1% [at 10.5 µM] (inactive); in experiment [3], -9.33% [at 10.5 µM] (inactive); in experiment [4], -8.57% [at 6.97 µM] (inactive); in experiment [5], -19.9% [at 10.5 µM] (inactive).
For the compound `NC(=O)c1cn(Cc2c(F)cccc2F)nn1`, the Potency entry in experiment [1], in experiment [2], in experiment [3], in experiment [6] and in experiment [5] was “inactive” throughout.
For `CCn1ccnc1CC1COc2ccccc2O1` (centres undefined), the Potency in experiment [1] is 0.776 µM (active); in experiment [2], 4.9 µM (active). Further, the Potency entry in experiment [3], in experiment [4] and in experiment [5] was “inactive” in each case.
`CC(C[N+](C)(C)C)OC(N)=O` (centres undefined): the Potency entry in experiment [1], in experiment [2], in experiment [3], in experiment [4] and in experiment [5] was “inactive” in each case.
Turning to `NC(CSCC(=O)O)C(=O)O` (centres undefined), the Potency entry in experiment [1], in experiment [2], in experiment [3], in experiment [4] and in experiment [5] was “inactive” throughout.
`OCCOc1ccc(OCCO)cc1`: the Potency entry in experiment [1], in experiment [2], in experiment [3], in experiment [4] and in experiment [5] was “inactive” in each case.
Consider `CCCCCCCCCCCCN(CCCCCCCCCCCC)CCCCCCCCCCCC`, for which the Potency result in experiment [1], in experiment [2], in experiment [3], in experiment [4] and in experiment [5] was “inactive” in each case.
Regarding `COC(=O)c1c(Cl)c(Cl)c(C(=O)OC)c(Cl)c1Cl`, the Potency result was “inactive and 31.7 µM (active)” in experiment [1]; 28.3 µM (active) and 15.9 µM (active) in experiment [2]; 317 nM (active) and 154 nM (active) in experiment [6]. Besides, the Potency result in experiment [3] and in experiment [5] was “inactive” in each case.
Take `CC(=O)Nc1ccc(S(N)(=O)=O)cc1`: the Potency result in experiment [1], in experiment [3], in experiment [6], in experiment [4] and in experiment [5] was “inactive” throughout.
In the case of `Nc1ccccc1S(=O)(=O)O`, the Potency entry in experiment [1], in experiment [2], in experiment [6], in experiment [4] and in experiment [5] was “inactive” throughout.
Consider `Cc1cc(O)cc2c1O[C@](C)(CCC[C@H](C)CCC[C@H](C)CCCC(C)C)CC2`, for which the Potency entry in experiment [1], in experiment [2], in experiment [4] and in experiment [5] was “inactive” throughout.
With `COC(=O)NN`, the Potency result in experiment [1], in experiment [3], in experiment [6], in experiment [4] and in experiment [5] was “inactive” throughout.
In the case of `C[C@](N)(Cc1ccc(O)cc1)C(=O)O`, the activity change, negative = inhibition in experiment [1] was -0.539% [at 10.5 µM] (inactive); in experiment [2], -21.1% [at 10.5 µM] (inactive); in experiment [6] it was 0.454% [at 10.5 µM] (inactive); in experiment [4], 1.07% [at 6.97 µM] (inactive); in experiment [5], -20.3% [at 10.5 µM] (inactive).
For the compound `Nc1ccc(S(=O)(=O)Nc2ccnn2-c2ccccc2)cc1`, the results for the activity change, negative = inhibition in experiment [1] and in experiment [4] were 0.38% [at 23.6 µM] (inactive) and 4.06% [at 15.8 µM] (inactive), respectively. Further, the Potency entry in experiment [2] and in experiment [6] was “inactive” in each case.
Regarding `O=C(O)COc1nn(Cc2ccccc2)c2ccccc12`, the Potency result in experiment [1], in experiment [2], in experiment [6], in experiment [4] and in experiment [5] was “inactive” in each case.
For `N#Cc1ccc(C2CCCc3cncn32)cc1` (centres undefined), the Potency in experiment [1] and in experiment [2] was 12.7 µM (active) in each case. In addition, the Potency entry in experiment [6] and in experiment [4] was “inactive” in each case.
In the case of `OC1CCCCC1c1ccccc1` (centres undefined), the Potency entry in experiment [1], in experiment [6], in experiment [4] and in experiment [5] was “inactive” throughout. Moreover, in experiment [2], the Potency was 79.6 µM (active).
Turning to `C/C=C(\C)C#N`, the Potency entry in experiment [1], in experiment [4] and in experiment [5] was “inactive” in each case. Moreover, the Potency in experiment [2] is 78.4 µM (active).
As to `CC(C)CCCC(C)N` (centres undefined), the Potency result in experiment [1], in experiment [3], in experiment [4] and in experiment [5] was “inactive” in each case. Besides, the Potency in experiment [6] is 21.9 µM (active).
As for `CN(C(=O)c1c(O)c2ccccc2n(C)c1=O)c1ccccc1`, the Potency entry in experiment [1], in experiment [2], in experiment [6], in experiment [4] and in experiment [5] was “inactive” in each case.
Consider `O=C(c1ccccc1)C1CCCCC1`, for which the Potency entry in experiment [1], in experiment [4] and in experiment [5] was “inactive” in each case. Also, the Potency in experiment [2] is 71 µM (active); in experiment [6], 44.8 µM (active).
As for `CCCCC/C=C\CCC=O`, the Potency result in experiment [1], in experiment [4] and in experiment [5] was “inactive” in each case. The Potency in experiment [2] is 63.3 µM (active).
With `CC(=O)c1ccccc1O`, the Potency entry in experiment [1], in experiment [2], in experiment [6], in experiment [4] and in experiment [5] was “inactive” in each case.
For the compound `CC(=O)OCC(=O)[C@@]1(O)CC[C@H]2[C@@H]3CCC4=CC(=O)CC[C@]4(C)[C@H]3C(=O)C[C@@]21C`, the Potency in experiment [1] was 2.45 µM (active). For the same compound, the Potency entry in experiment [2], in experiment [6], in experiment [4] and in experiment [5] was “inactive” each time.
For `N=C(N)c1ccc(OCCCOc2ccc(C(=N)N)cc2)cc1`, the Potency entry in experiment [1], in experiment [2], in experiment [6], in experiment [4] and in experiment [5] was “inactive” each time.
On to `Cc1ccc(C#N)cc1`, for which the Potency entry in experiment [1], in experiment [6], in experiment [4] and in experiment [5] was “inactive” each time. The Potency in experiment [2] was 34.4 µM (active).
On to `COc1ccccc1OCC(O)CN1CCN(CC(=O)Nc2c(C)cccc2C)CC1` (centres undefined), for which the Potency in experiment [1] is 13.8 µM (active). Besides, the Potency entry in experiment [2], in experiment [6] and in experiment [4] was “inactive” each time.
Take `O=C(O)Cc1ccc(CCNS(=O)(=O)c2ccc(Cl)cc2)cc1`: the Potency entry in experiment [1], in experiment [2], in experiment [6], in experiment [4] and in experiment [5] was “inactive” in each case.
As for `NC(=O)c1ccc([N+](=O)[O-])cc1`, the Potency entry in experiment [1], in experiment [4] and in experiment [5] was “inactive” throughout. In addition, the Potency was 79.3 µM (active) in experiment [2] and 39.8 µM (active) in experiment [6].
Consider `COC(C)(C)CCCC(C)CC=O` (centres undefined), for which the Potency entry in experiment [1], in experiment [2], in experiment [6], in experiment [4] and in experiment [5] was “inactive” throughout.
